This experiment concerns FXR:RXRa (NR concentration 270 nM, RXRa partner concentration 90 nM). Kind of experiment: PBM binding z-score (relative to random genomic background probes); higher = stronger binding; sequences stand for … in GC…GCGATTGACAGCGTAGAATGAAGG
The procedure, abridged: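 Custom Agilent 4×180K protein-binding microarrays carried double-stranded probes, each with a 34-nt variable region. These regions held direct-repeat seeds, single-nucleotide variants, half-site ablations and random human genomic background sequences. Ligand-free nuclear receptor dimers were incubated on the arrays for 1 h, antibodies against each partner (one per run) detected binding, and scanned fluorescence was regression-normalized. Binding z-scores take the random background probes as reference.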
In turn, ATATGTAGGTTAGCTGTGGTCATTCAGACTAGGC displayed a PBM binding z-score of 0.89. For the sequence TCTCGGAGGACACGAAAGGTCAGCGCTCGACATC, the PBM binding z-score amounted to 3.42. TCCTGTAGATCAAAGGTTAAGAAAGCCGAAGCCT displayed a PBM binding z-score of 1.59. The sequence TCTAGTTGGTCGAAGGTCACACACTCGAAATGCG returned a PBM binding z-score of 2.91.

As for TCATATAGGTAAAGGTGAAAGTCGAACGATATGA, the PBM binding z-score was 0.768.

TAGCCTAGGTCATTCATGGGCCAGTATAGAAAGC yielded a PBM binding z-score of 4.38.

Regarding AGAATGAGCTTATACGTAGATCAGGGAAGAAAGT, the PBM binding z-score is -0.818.

The sequence GCGACTGGGGCAAAGCAGGTTACCATAAGGTTGG gave a PBM binding z-score of 1.14. The same measure for ACTAGTTTGTCAGCTGAGGTCACACACAATTCGG: 3.55; for ATACCAAGGTGTTCGTGAGGTCGTTGATACTAAC: 1.76. The same measure for CCAGACAGGTGAAAGGTAAGTCAGTCTGGTACGC: 0.207; for AGAATGAGGTTATACGTATATCAGGGAAGAAAGT: 2.23; for GCTATTAGTTGAAAGGGCTACCGAATGATTCTCG: -0.348.

Sequence CCTACTGGGCCAAAGGTCATTGTTTCCAATGCTC yielded a PBM binding z-score of 4.79. Regarding GCTAGCAGGCCATTTGGGTCTCTCAATGACGGGC, the PBM binding z-score is -0.43. Then TCGAGTAGGTTAGTTGGGGCATTCAGCCAACATA, with 0.131; and AATACAGGGCCACTAGGCCAGAGTAGGTACGAAT, with -0.165. The sequence ATACGTAGGTTAGCTGGGGTCATTCAGACTAGGC showed a PBM binding z-score of 5.03. In turn, GCTAGTTGGCCAGTAAAAGGTCACACACCGGTCG displayed a PBM binding z-score of 2.93.

TGTCAAAGTTCAGAGGTAACGTAAGTATCCACAC gave a PBM binding z-score of 4.53. Then ATCTCTAGGTCAGACTCAGTTCAGTGAAGAACGC, with 2.16. Then TCACATAGGTAAAAGGTGAAAGTCGGTGTGGTAA, with 1.8.

The values above are taken from the supplement of paper PMC6555819.
